The values that follow come from PubChem BioAssay.

For experiment [1], the target named is PEG-3 (UniProt Q6IN02). Kind of experiment: inhibition of PEG-3 promoter-driven reporter – cell-based, HeLa, luciferase, CREF/GAPDH counter-screen panel, dose response (AID 624167). The following applies: CREF/GAPDH counter-screens; HeLa PEG-Prom luciferase reporter, overnight, run 1, dose range 1, at 100 µM (top of the series) unless noted. (The purpose of a counterscreen is to sort out artefacts and off-target activity.)

For experiment [2], the target named is PEG-3 (UniProt Q6IN02). Described as above. The note with it: CREF/GAPDH counter-screens; HeLa PEG-Prom luciferase reporter, overnight, run 2, dose range 1, at 100 µM (top of the series) unless noted.

SMILES strings stand for the structures.

Sequence of PEG-3 (Q6IN02 whole entry, looked up): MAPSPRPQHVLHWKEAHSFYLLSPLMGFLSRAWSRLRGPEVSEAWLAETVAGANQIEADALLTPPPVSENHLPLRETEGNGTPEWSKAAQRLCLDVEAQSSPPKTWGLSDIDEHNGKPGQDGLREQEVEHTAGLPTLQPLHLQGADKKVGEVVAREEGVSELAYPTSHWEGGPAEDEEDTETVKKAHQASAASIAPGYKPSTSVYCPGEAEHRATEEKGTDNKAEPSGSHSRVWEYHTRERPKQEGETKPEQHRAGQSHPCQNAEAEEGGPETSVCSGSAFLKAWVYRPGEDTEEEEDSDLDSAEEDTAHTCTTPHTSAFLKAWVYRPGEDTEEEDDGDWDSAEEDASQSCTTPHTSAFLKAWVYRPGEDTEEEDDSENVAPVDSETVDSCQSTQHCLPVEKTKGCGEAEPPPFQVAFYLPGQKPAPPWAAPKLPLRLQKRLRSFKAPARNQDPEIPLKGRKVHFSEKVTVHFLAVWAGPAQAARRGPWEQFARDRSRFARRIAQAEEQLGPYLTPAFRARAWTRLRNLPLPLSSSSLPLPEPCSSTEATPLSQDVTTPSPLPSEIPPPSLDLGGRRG

As a reminder, the inhibition is the change of the read-out against control, counted positive when it falls. Regarding `CCCN(CCC)CCCNC(=S)Nc1ccc2nc(N3CCCC3)cc(C)c2c1`, the inhibition was found to be 99.6% in the experiment with PEG-3 [1] and 98.1% with PEG-3 [2].

On to `Cc1ccc(NC(=O)Nc2ccnc(-c3cccnc3)n2)cc1`, for which the inhibition with PEG-3 [1] was 44.3%; with PEG-3 [2] it was 8.15%.

On to `CC1=C(CC[C@@H](C)CO)OC2CC3C4CCC5CC(O)CCC5(C)C4CC(=O)C3(C)C12` (stereo partly specified), for which the inhibition with PEG-3 [1] turned out to be 88.8%; in the experiment with PEG-3 [2] it was 83.2%.

`Cc1ccc(S(=O)(=O)N2CCCCC2)cc1C(=O)N(C)CC(=O)Nc1ccc(Cl)c(C(F)(F)F)c1`: the inhibition with PEG-3 [1] is 74.6%; with PEG-3 [2], 60.6%.

As to `Cc1nc(N2CCN(c3ccccc3O)CC2)c2c(-c3ccccc3)csc2n1`, the inhibition with PEG-3 [1] is 94.8%; with PEG-3 [2] it was 94%.

Regarding `O=C(Cc1csc(Nc2nc(=S)[nH]c3ccccc23)n1)NCc1ccccc1Cl`, the results for the inhibition in the experiment with PEG-3 [1] and in the experiment with PEG-3 [2] were -6.11% and -45.6%, respectively.

Take `O=S(=O)(N[C@H]1C[C@@H](NS(=O)(=O)OCC(Cl)(Cl)Cl)C2CCCCC21)OCC(Cl)(Cl)Cl` (stereo partly specified): the inhibition was 99.2% with PEG-3 [1] and 101% in the experiment with PEG-3 [2].

As for `C[C@@]12C(=O)Nc3cc(Cl)ccc3C(=O)N1[C@H]1c3cc(Cl)ccc3OC[C@@H]1[C@@H]2c1ccccc1`, the inhibition with PEG-3 [1] came out at 32.1%; in the experiment with PEG-3 [2], 36.4%.

Consider `O=C(CN1CCCC1)Nc1ccc(-c2nc3cc(NC(=O)CN4CCCC4)ccc3o2)cc1`, for which the inhibition came out at 98.9% in the experiment with PEG-3 [1] and 102% with PEG-3 [2].

In the case of `Cc1nc(N2CCN(S(=O)(=O)c3ccccc3C#N)CC2)c2c(-c3ccccc3)csc2n1`, the inhibition with PEG-3 [1] is -7.38%; in the experiment with PEG-3 [2], 5.99%.

For `CN(C)C=NC(=O)c1[nH]c2ccc(Cl)cc2c1-c1ccccc1`, the inhibition with PEG-3 [1] was determined as 98.6%; in the experiment with PEG-3 [2], 96.5%.

Regarding `CC(=O)c1ccc(Nc2nc(C(N)Cc3ccc(Cl)cc3)cs2)cc1` (stereo unspecified), the figures for the inhibition in the experiment with PEG-3 [1] and with PEG-3 [2] were 99.5% and 98.2%, respectively.

On to `COc1ccc(-c2cc(C(=O)N3CCN(c4ncccn4)CC3)c3ccccc3n2)c(OC)c1`, for which the inhibition turned out to be 70% in the experiment with PEG-3 [1] and 47.8% in the experiment with PEG-3 [2].
